In PubChem BioAssay AID743446 (Broad Institute, 2014):
Potency and affinity values are given separately. Unmarked numbers belong to inactive results. No rule for the calls is given here.

Test: viability loss in HEK293 cells – cell-based, plate reader, cherry-picked samples, cytotoxicity control, dose response (AID 743446)
Conditions: active compounds read low; at 26 µM unless noted

Compared with `CC(=O)N1CCc2cc(S(=O)(=O)C(C)CC(=O)NCc3ccco3)ccc21` (stereo unspecified), `Cc1ccnc(Nc2nc(-c3sc(C)nc3C)cs2)c1` is lower in max activity: -15.3% [at 6 µM] for the first, -16.3% [at 6 µM] for the second.

First: CC(=O)c1ccc(S(=O)(=O)N2CCC(NC(=O)Nc3cccc(F)c3)CC2)cc1
Second: COc1cccc(NC(=O)Nc2cccc(C(=O)O)c2)c1
The max activity of the first is higher: 28.3% [at 3 µM] for the first, -21.7% [at 3 µM] for the second.

Going from `C[C@@H]1CN([C@H](C)CO)C(=O)c2c(c3ccccc3n2C)-c2ccccc2CO[C@H]1CN(C)S(=O)(=O)c1cn(C)cn1` to `OC1CCC(Nc2ccn3nc(-c4cccc(OCc5ccccc5)c4)cc3n2)CC1` (stereo unspecified), the max activity falls from 11.7% [at 12 µM] to -14.9% [at 12 µM].

Compared with `CCCCC(=O)N(C)c1c(C)nc2ccc(C(=O)N3CCCCC3)cn12`, `COC(=O)c1ccc(Nc2cc(C)nc3ccc(C)cc23)cc1` is lower in max activity: -12.7% [at 12 µM] for the first, -31.7% [at 12 µM] for the second.

First: CC1CCCN(c2ncnc3c2cnn3-c2ccccc2)C1 (stereo unspecified)
Second: COc1ccc(-c2cn3cc(C)ccc3n2)cc1F
The max activity of the first is lower: -23.6% [at 12 µM] for the first, 44.7% [at 12 µM] for the second.

Going from `Cc1ccc(Nc2nc(-c3ccccc3)cs2)nc1` to `CO[C@@H]1CN(C)C(=O)c2cc(NC(C)=O)ccc2OC[C@@H](C)N(Cc2ccc(F)cc2)C[C@@H]1C`, the max activity rises from -17.9% [at 0.05 µM] to 59.8% [at 0.05 µM].

First: O=C(c1ccccc1)N1CCSc2sccc2C1=O
Second: O=C(CCCc1ccccc1)Nc1cccc(C(=O)O)c1
The max activity of the first is lower: 36.7% for the first, 48.9% for the second.

Compared with `Cc1noc(C)c1S(=O)(=O)Nc1cccc2c1O[C@H](CN(C)C(=O)Nc1ccc(F)cc1)[C@H](C)CN([C@H](C)CO)C2=O`, `C[C@@H]1CN([C@H](C)CO)C(=O)c2c(c3ccccc3n2C)-c2ccccc2CO[C@@H]1CN(C)S(=O)(=O)c1ccc(C(F)(F)F)cc1` is lower in max activity: -6.26% for the first, -8.56% for the second.

Compared with `C[C@@H]1CN([C@H](C)CO)C(=O)CCCn2nncc2CO[C@H]1CN(C)C(=O)Nc1cccc2ccccc12`, `CCCCn1nnnc1C(c1cc2ccccc2o1)N1CCN(c2ccncc2)CC1` (stereo unspecified) is lower in max activity: 15.4% for the first, 11.8% for the second.

First: O=C(NCCc1ccccc1)c1ccc2nccnc2c1
Second: Cc1oc(-c2ccc3c(c2)OCCO3)cc1C(=O)O
The max activity of the first is higher: 9% for the first, -18.6% for the second.

`CCOc1ccc(-c2cnc3ccccc3n2)cc1` gave a max activity of 16.5% [at 0.38 µM].

First: C=CCNc1nc(-c2cc3ccccc3o2)cs1
Second: COc1ccc(-n2nnnc2-c2nc3ccccc3s2)cc1
The max activity of the first is lower: -11.4% [at 0.8 µM] for the first, 34.3% [at 0.8 µM] for the second.

For `C[C@H](CO)N1C[C@H](C)[C@H](CN(C)C(=O)Nc2ccccc2)OCCCC[C@H](C)Oc2ccc(NC(=O)CCC(F)(F)F)cc2C1=O`, the max activity was -24.3% [at 0.195 µM].

In the case of `CO[C@H]1CN(C)C(=O)c2ccc(NC(=O)C3CC3)cc2OC[C@@H](C)N(C(=O)Cc2ccccn2)C[C@H]1C`, the max activity is reported as 22% [at 1.6 µM].

In the case of `O=C(CCc1nnc(CCCCc2ccccc2)o1)N1CCCC(O)C1` (stereo unspecified), the max activity is reported as -17.7% [at 0.1 µM].
